Experimental data: PubChem BioAssay (NCI)
This is part of a sample that, as a whole, favours compounds with a hit. Of some 83,000 tested, about 20% had one in any assay.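 Values shown are percent growth following 48 h exposure of cells in 96-well plates to a single concentration of compound; below 10 was considered active.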 Active and inactive are the calls of the source.

Legend:
Assay in all cases: NCI-60 one-dose screen, 48 h (100 = growth as untreated, 0 = no growth, -100 = all killed)
Details in all cases: 10 µM unless noted
[1] = tested on: HCT-15 colon
[2] = tested on: HT29 colon
[3] = tested on: SNB-75 CNS
[4] = tested on: SNB-19 CNS
[5] = tested on: U251 CNS
[6] = tested on: PC-3 prostate
[7] = tested on: SK-MEL-5 melanoma
[8] = tested on: UACC-62 melanoma
[9] = tested on: LOX IMVI melanoma
[10] = tested on: SK-MEL-28 melanoma
[11] = tested on: SK-MEL-2 melanoma
[12] = tested on: EKVX NSCLC
[13] = tested on: SN12C renal
[14] = tested on: UO-31 renal
[15] = tested on: TK-10 renal
[16] = tested on: ACHN renal
[17] = tested on: CAKI-1 renal
[18] = tested on: A498 renal
[19] = tested on: CCRF-CEM leukemia
[20] = tested on: MOLT-4 leukemia

Measured: growth

CSc1nc2sc3c(c2c(=O)n1-c1ccc([N+](=O)[O-])cc1)CCCCC3
inactive: [1] 94.6% | [2] 92.6% | [3] 89.7% | [4] 86% | [5] 84.5% | [6] 85.5% | [7] 96.4% | [8] 87.1% | [9] 94.7% | [10] 105% | [11] 101% | [12] 85.7% | [13] 88.3% | [14] 90.8% | [15] 92.9% | [16] 67.5% | [17] 71% | [18] 80.2% | [19] 93.3% | [20] 93.3%

N#Cc1c(-c2ccccc2)cc(-c2ccccc2)n(CCCCCC(=O)Nc2ccccc2N)c1=O
active: [19] 6.3% | [20] 9.12%
inactive: [1] 51.7% | [2] 43.7% | [3] 32.2% | [4] 68.2% | [5] 61.2% | [6] 43.7% | [7] 21.2% | [8] 65.5% | [9] 26.2% | [10] 80.5% | [11] 89.7% | [12] 50.8% | [13] 59% | [14] 34.4% | [15] 72.8% | [16] 73.7% | [17] 29.7% | [18] 96.7%

COc1cc(CNC(=O)CCCC/C=C/C(C)C)ccc1OCc1nnc(Nc2ccc([N+](=O)[O-])cc2)o1
inactive: [1] 81.2% | [2] 71.7% | [3] 48.7% | [4] 54% | [5] 48.6% | [6] 37.6% | [7] 46.3% | [8] 39.6% | [9] 55.2% | [10] 74.3% | [11] 78.9% | [12] 74.7% | [13] 49% | [14] 58.7% | [15] 84.1% | [16] 41.2% | [17] 33.6% | [18] 56.8% | [19] 78.9% | [20] 84.2%

Oc1c(Cl)cc(Cl)c2ccc(Cn3cc(-c4cc(F)cc(F)c4)nn3)nc12
inactive: [1] 41.9% | [2] 68.5% | [3] 58.6% | [4] 94.1% | [5] 96.2% | [6] 84.8% | [7] 98.5% | [8] 74.1% | [9] 20.8% | [10] 61.4% | [11] 96.3% | [12] 84.7% | [13] 78.7% | [14] 68.3% | [15] 102% | [16] 36.5% | [17] 18.1% | [18] 99.4% | [20] 17.4%
active: [19] 4.58%

CC(=O)[C@@H]1CCC=C2CC[C@]3(C)[C@@H](CC[C@@H]4[C@@]5(C)CCCNC(C)(C)[C@@H]5CC[C@]43C)[C@H]21
inactive: [3] 23.5% | [7] 64.2% | [14] 18.4% | [18] 69.8%
active: [1] -89% | [2] -83.7% | [4] -77.2% | [5] -98.8% | [6] -21.4% | [8] -79% | [9] -99.5% | [10] -42.3% | [11] -52.3% | [12] -47.8% | [13] -87.9% | [15] -46.6% | [16] -82.4% | [17] -92.5% | [19] -23.4% | [20] -46.4%

O=C1/C(=C/c2ccc(Cl)c(Cl)c2)CN(C(=O)C(Cl)Cl)C/C1=C\c1ccc(Cl)c(Cl)c1
active: [1] -62.1% | [2] -4.7% | [3] -70.7% | [4] -93.7% | [5] -92.4% | [6] -45.6% | [7] -79.4% | [8] -46.9% | [9] -91.7% | [10] -64.4% | [11] -3.03% | [12] -61.7% | [13] -76% | [14] -99.3% | [15] -50.8% | [16] -100% | [17] -74% | [18] -91.2% | [19] 4.82% | [20] -0.286%

CCOC(=O)C1=C(NC)OCC1=O
inactive: [1] 111% | [2] 99.6% | [3] 99.1% | [4] 109% | [5] 96.5% | [6] 85.7% | [7] 93.4% | [8] 103% | [9] 101% | [10] 110% | [11] 116% | [12] 99.3% | [13] 103% | [14] 88.3% | [15] 99.4% | [16] 110% | [17] 100% | [18] 86.1% | [19] 101% | [20] 97.3%
